# Reference: PubChem BioAssay AID1006 (Sanford-Burnham Center for Chemical Genomics, 2008)
# About 3,000 (1.5%) of roughly 200,000 compounds were called active. The sample holds actives, similar compounds and a random draw of the others, so the mix is not that of the screen. Values without a mark were called inactive.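 Rule for the calls: active = inhibition above about 50% when tested at 10 µM (limit read from the data); inactive = the rest.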
# Biological target: Luciferin 4-monooxygenase (Photinus pyralis) (UniProt P08659)
# Sequence (P08659 whole entry, looked up): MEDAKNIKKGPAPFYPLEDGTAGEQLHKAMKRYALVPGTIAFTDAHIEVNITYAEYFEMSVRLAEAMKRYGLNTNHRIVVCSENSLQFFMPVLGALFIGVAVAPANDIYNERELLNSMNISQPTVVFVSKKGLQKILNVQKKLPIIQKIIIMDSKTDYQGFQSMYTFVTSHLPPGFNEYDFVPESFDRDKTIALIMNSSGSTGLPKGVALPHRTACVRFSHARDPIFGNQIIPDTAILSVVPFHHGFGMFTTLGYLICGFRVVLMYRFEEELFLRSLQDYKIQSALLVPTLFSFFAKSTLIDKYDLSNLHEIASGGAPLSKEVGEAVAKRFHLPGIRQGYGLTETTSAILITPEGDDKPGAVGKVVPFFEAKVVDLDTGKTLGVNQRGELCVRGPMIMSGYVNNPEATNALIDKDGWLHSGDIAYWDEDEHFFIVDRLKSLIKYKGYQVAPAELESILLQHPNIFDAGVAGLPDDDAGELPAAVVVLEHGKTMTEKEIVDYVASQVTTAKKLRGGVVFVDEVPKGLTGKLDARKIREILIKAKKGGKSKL
# Experiment: inhibition of purified FLuc reporter enzyme – biochemical, luminescence, ATPLite, artefact control for luciferase-based inhibitor screens, primary screen (AID 1006)
# Conditions: ATPLite firefly luciferase biochemical luminescence, 10 min; at 10 µM; hits give high values
row,Compound,inhibition
1,Cc1ccc(/C=C/C(=O)Nc2cc(S(=O)(=O)N3CCCCCC3)ccc2OCC(F)(F)F)o1,-5.3%
2,CCCOC(=O)C1=C(C)NC2=C(C(=O)C(C(=O)OC)C(C)C2)C1c1ccc(N(C)C)cc1 (stereo not given),0.8%
3,O=C(Nc1ccn(Cc2ccccc2)n1)c1cccc(F)c1,64.2% (active)
4,CCOc1ccc(C(=O)Nc2cccc(SC)c2)cc1,62.1% (active)
5,Oc1ccc(-c2[nH]ncc2-c2nc3ccccc3s2)c(O)c1,-7.2%
6,COc1ccc(C(=O)NC2CCN(C(=S)Nc3ccccc3)CC2)cc1,-7.5%
7,N/C(=N\OC(=O)Cc1ccc([N+](=O)[O-])cc1)c1ccccn1,9.6%
8,O=c1oc2ccccc2cc1-c1cn(-c2ccccc2)c(=S)[nH]1,90.1% (active)
9,Cc1cccc(C)c1-n1c(C)cc(/C=C2\C(=O)NN(c3ccccc3)C2=O)c1C,13.6%
10,COc1cc(CN2CCNC(=O)C2CC(=O)NCCc2ncccc2C)cc(OC)c1 (stereo not given),-1.3%
11,Cc1ccc2nc(-c3ccccc3)cc(C(=O)O)c2c1,15.5%
12,CC(OC(=O)c1ccc2ccccc2n1)C(=O)c1ccccc1 (stereo not given),81.1% (active)
13,CCc1cc2c(=O)c(-c3nc4ccccc4n3C)c(CCCC(=O)O)oc2cc1OC(=O)C(C)(C)C,2.4%
14,Cc1ccc(C)c(N2C(=O)CS/C2=N\NC(=O)c2ccccc2Cl)c1,-0.5%
15,CCCCc1cc(=O)oc2cc(C)cc(OCc3nn[nH]n3)c12,-6.7%
16,CCOC(=O)N1CCN(CC(=O)Nc2ccc(F)cc2)CC1,-7.1%
17,COc1ccc(-c2cn3cccnc3n2)cc1,59.3% (active)
18,COc1ccccc1N=Cc1c(O)c2ccccc2oc1=O,95.4% (active)
19,Cc1cc(C)cc(C(=O)N(CCc2ccccc2)C2=CC3CCC(C2)N3C)c1 (stereo not given),-2.2%
20,O=C(COc1cc(Cl)c(Cl)cc1Cl)NCCc1ccccn1,4.2%
21,CSCC[C@H](NC(=O)OC(C)(C)C)C(=O)N/N=C/c1cc2ccc(C)cc2nc1Cl,-6.9%
22,c1ccc(-c2[nH]ncc2-c2nc3ccccc3[nH]2)cc1,-8.5%
23,COc1cccc(C(=O)Nc2cc3c(cc2Br)OCCCO3)c1,64.3% (active)
24,COc1ccc(NC(=O)CSc2nnc(-c3ccccc3F)n2C2CC2)cc1S(N)(=O)=O,1.6%
25,CCOc1ccc(-c2nnc(-c3ccco3)o2)cc1,79.2% (active)

row,Compound,inhibition
1,O=C(O)CC/C(=N\NC(=O)c1ccc(F)cc1)c1ccc(Br)cc1,-2.4%
2,COc1ccc(C(=O)Nc2ccc3c(c2)OCO3)cc1OC,28.8%
3,NC(=O)Cc1nc2scc(-c3ccc(Cl)cc3)c2c(=O)[nH]1,-1.4%
4,N=c1c2c(-c3ccccc3)c(-c3ccccc3)n(Cc3ccccc3)c2ncn1CCCO,-2.7%
5,Cc1cc(NC(=O)CSc2nc3ccccc3n2CC(C)C)no1,-5.3%
6,COc1ccc(NC(C(=O)Nc2cccc(C(C)=O)c2)c2ccccc2)cc1 (stereo not given),1.7%
7,CCc1nnc(NC(=O)[C@@H](NC(=O)c2cccc(C)c2)C(C)C)s1,-3.8%
8,O=C(O)COc1ccc(-c2nccc(-c3cccs3)n2)cc1,77.5% (active)
9,CC(C)(C)NC(=O)COC(=O)c1cc(Cl)ccc1[N+](=O)[O-],1.8%
10,CC(C)(C)c1csc(NC2=NS(=O)(=O)c3ccccc32)n1,77.2% (active)
11,Cc1cc(C)c2nc(NC(=O)c3ccc4c(c3)OCO4)sc2c1,-1.6%
12,COc1ccc(OC)c(-n2c(=S)[nH]c3cc(C(=O)N4CCCCC4)ccc3c2=O)c1,-6.8%
13,Cc1ccc(C(=O)Oc2coc(CSc3nnc(NC(=O)c4cccs4)s3)cc2=O)cc1C,-0.1%
14,Cc1cc(/C=C2/C(=N)N3C(=NC2=O)SN=C3S(C)(=O)=O)c(C)n1-c1ccccc1,89.9% (active)
15,CC(Oc1ccc(Br)cc1Br)C(=O)NC1CCCC1 (stereo not given),-6.3%
16,CSc1ccccc1NC(=O)CN(C)CC(=O)Nc1ccc(Cl)cc1[N+](=O)[O-],1.5%
17,O=C(Nc1cccc(Cl)c1N1CCOCC1)c1ccc2c(c1)OCCO2,-0.6%
18,N/C(=N\OC(=O)c1ccc([N+](=O)[O-])cc1)c1ccccn1,91.5% (active)
19,COc1ccc2oc(-c3cccc(NC(=O)CSc4ccc(Cl)cc4)c3)nc2c1,3%
20,COc1cccc(C(=O)NNC(=O)c2ccccc2Br)c1,2.9%
21,O=C(Oc1ccc([N+](=O)[O-])cc1)c1ccc(Cl)c(S(=O)(=O)N2CCCCC2)c1,-5.6%
22,N/C(=N\OC(=O)CCc1ccccc1)c1ccc(Cl)cc1,0.8%
23,CNC(=O)NC(=O)C(OC(=O)c1cccc(S(=O)(=O)N2CCCCC2)c1)c1ccccc1 (stereo not given),-3.2%
24,Cc1cc(C(=O)COC(=O)CCCN2C(=O)c3ccccc3C2=O)c(C)n1C,8.4%
25,c1ccc2sc(NN=C3CCCC3)nc2c1,62.8% (active)

row,Compound,inhibition
1,Cc1ccc(C)c(NC(=S)NCC(c2cccnc2)N2CCOCC2)c1 (stereo not given),-5.6%
2,COC(=O)c1ccc(/C=N/OCC(=O)Nc2cc(F)ccc2F)cc1,0%
3,COc1ccc(C(=O)Nc2ccccc2C(=O)N/N=C/c2ccccc2OC)cc1,97.8% (active)
4,CC(NC(=O)c1cccc2ccccc12)c1ccc2c(c1)CCCC2 (stereo not given),-6.2%
5,Cc1cc(C(=O)N/N=C\C(Br)=C\c2ccccc2)c(C)o1,22.6%
6,Cn1cc(CCC(=O)N2CCCC(C(=O)c3ccc(C(C)(C)C)cc3)C2)cn1 (stereo not given),1.3%
7,CCOc1ccc2nc(C(=O)N3CCCC(C)C3)sc2c1 (stereo not given),56% (active)
8,CCOC(=O)C1=C(N)N(c2ccc(C)cc2)C2=C(C(=O)CCC2)C1c1cccs1 (stereo not given),-3.4%
9,O=C(OCc1ccc([N+](=O)[O-])cc1)c1ccccn1,-6%
10,O=C(O)CCCCc1nc2ccccc2s1,6.8%
11,COC(=O)c1cccnc1NC(=S)NC(C)C,9.9%
12,C[C@@H]1NC(=O)c2cc([N+](=O)[O-])cc(F)c2NCCC[C@@H](C(N)=O)NC(=O)[C@H](CC(N)=O)NC1=O,-4.9%
13,CC(=O)c1c(-c2ccccc2)c2ccccc2[nH]c1=O,-6.4%
14,Cc1cc(NC(C)C)n2c(nc3ccccc32)c1C#N,-2%
15,Cc1ccc(NC(=S)N(Cc2ccco2)C(C)c2cccs2)cc1 (stereo not given),3.7%
16,CCc1cc2c(=O)c(-c3ccc(F)cc3)c(C(F)(F)F)oc2cc1OCC(=O)O,-5.2%
17,OCCCN1c2ccccc2Nc2nnc(-c3ccccc3)cc21,57.2% (active)
18,Cc1cc2ccccn2c1C(=O)c1cccc(S(=O)(=O)N2CCOCC2)c1,4.2%
19,CCOc1ccc(/C=C(/NC(=O)c2ccccc2)C(=O)NCCC(=O)O)cc1,-10.4%
20,COc1cccc(CNC(=O)c2n[nH]c3ccccc23)c1,51.1% (active)
21,COC(=O)NNC(=O)C1CCC(C)CC1 (stereo not given),-4.8%
22,COc1ccc(-c2nc3cc([N+](=O)[O-])ccc3o2)cc1OC,2.5%
23,CC(C)c1ccc(-c2nn[nH]n2)cc1,56.6% (active)
24,CSc1cc(C)[nH]c(=O)n1,0.8%
25,O=C1c2cccnc2C(=O)N1Cc1cccs1,-1.3%

row,Compound,inhibition
1,COc1cc(/C=C/C(=O)OCC(=O)N2CCOCC2)ccc1OCC#N,-6%
2,Cc1cc(C)nc(NC(=O)c2cccc([N+](=O)[O-])c2)c1,0.2%
3,O=C(Oc1ccc([N+](=O)[O-])cc1)c1ccc2ccccc2n1,41.6%
4,O=C(/C=C/c1ccc2c(c1)OCO2)NCc1ccc(F)cc1,1.2%
5,CC(C)n1c(-c2ccncc2)n[nH]c1=S,-5.7%
6,CC(C)(C)c1nnc(N/N=C/c2ccc(O)cc2)n(N)c1=O,17.8%
7,COc1ccc(-n2nnnc2-c2nc3ccccc3s2)cc1,73.2% (active)
8,Cc1cc(C)n2nc(C(=O)N(C)C(c3ccccc3)c3ccccc3)nc2n1,-7%
9,CN(C)/C=C(/C(=O)c1ccccc1)S(=O)(=O)c1ccc(Cl)cc1,-5.6%
10,COc1cccc(C(=O)Nc2ccc(N3CCCC3)cc2)c1,67.6% (active)
11,CCN(CCCNC(=O)CCn1c(=O)[nH]c2ccsc2c1=O)c1ccccc1,-2.6%
12,Cc1ccc(CN2CCN(Cc3ccc(OCCO)cc3)CC2CCO)o1 (stereo not given),-7%
13,Cc1ccc(OCCCC(=O)NC(C)c2ccccc2)c(C)c1 (stereo not given),-1%
14,Cc1ccc(C)c(CSc2nc(-c3ccco3)nc3c2c(=O)n(C)c(=O)n3C)c1,0.1%
15,CCCOC(=O)Nc1ccccc1C(N)=O,-2.5%
16,O=C(Nc1ccc(-c2ccc3nncn3n2)cc1)C1CCCCC1,26.9%
17,O=C(Nc1cccnc1)c1noc2c1CCCCC2,57.5% (active)
18,COc1ccccc1NC(=O)COC(=O)Cc1ccc(S(=O)(=O)N2CCCCC2)s1,-8.3%
19,COc1ccc(-n2cc(CNC3CCOCC3)c(-c3cccc(F)c3)n2)cc1,-2.3%
20,O=C(CC1Nc2ccccc2NC1=O)Nc1ccccc1NC(=O)CC1Nc2ccccc2NC1=O (stereo not given),7.9%
21,COC(=O)c1ccc(-c2noc(CN(Cc3ccccn3)CC3CCCO3)n2)cc1 (stereo not given),4.4%
22,CCOC(=O)CN1CCC(c2ccccc2)CC1,-0.7%
23,C/C(=C\C(=O)c1ccc(Br)cc1)N1CCCCC1,3.9%
24,COC(=O)c1nc2ccccc2s1,-1.8%
25,O=C(Nc1cccc(S(=O)(=O)Nc2ccc(Cl)cc2)c1)c1ccc2c(c1)OCCO2,-5.3%
